Measurements taken from PubChem BioAssay (NCI).
Compounds without any hit were thinned out: in the full panel of roughly 83,000, 20% have a hit.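 Assay: single dose, 48 h. Readout: percent growth (0 = no net growth; negative = cell death). Active: <10.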 Unmarked numbers belong to inactive results. Activity calls are given as the source filed them.

Columns and labels:
Assay in all cases: NCI-60 one-dose screen, 48 h (100 = growth as untreated, 0 = no growth, -100 = all killed)
EKVX NSCLC = conditions: 10 µM unless noted
SN12C renal = conditions: 10 µM unless noted
UO-31 renal = conditions: 10 µM unless noted
TK-10 renal = conditions: 10 µM unless noted
ACHN renal = conditions: 10 µM unless noted
CAKI-1 renal = conditions: 10 µM unless noted
A498 renal = conditions: 10 µM unless noted
CCRF-CEM leukemia = conditions: 10 µM unless noted
MOLT-4 leukemia = conditions: 10 µM unless noted
SK-MEL-2 melanoma = conditions: 10 µM

Row | SMILES | growth (EKVX NSCLC) | growth (SN12C renal) | growth (UO-31 renal) | growth (TK-10 renal) | growth (ACHN renal) | growth (CAKI-1 renal) | growth (A498 renal) | growth (CCRF-CEM leukemia) | growth (MOLT-4 leukemia) | growth (SK-MEL-2 melanoma)
1 | CC[C@H](Nc1ncnc2nc[nH]c12)c1nc2cccc(F)c2c(=O)n1-c1ccccc1 | 80.1% | 51.6% | 31.3% | 17.4% | 41.5% | 52.9% | -14.3% (active) | 52.3% | 62.2% | –
2 | COc1cc(C2CC(c3ccc(Cl)cc3)=NN2c2ccc(Cl)cc2)cc(OC)c1OC (configuration not stated) | – | 88.4% | 77.1% | 98% | 86% | 82.3% | 88% | 84.7% | 67.8% | 98.8%
3 | C[C@H]1Oc2cc(cnc2N)-c2c(nn(C)c2C#N)CN(C)C(=O)c2ccc(F)cc21 | 82.5% | 94.6% | 84.3% | 74% | 86% | 73% | 109% | 93.8% | 70.5% | –
4 | Cc1cc(C2(c3ccc(O)c(C)c3)OS(=O)(=O)c3ccccc32)ccc1O | 111% | 101% | 64.7% | 111% | 108% | 97.6% | 94.2% | 101% | 91.1% | –
5 | COC(=O)[C@@H](NC(=O)[C@@H](OC)[C@@H]1Cc2cc3cc(OC4CC(OC5CC(O)C(O)C(C)O5)C(O)C(C)O4)c(C)c(O)c3c(O)c2C(=O)[C@H]1OC1CC(OC2CC(OC3CC(C)(O)C(O)C(C)O3)C(O)C(C)O2)C(O)C(C)O1)C(C)C (some centres not stated) | 25.3% | 13.2% | 7.39% (active) | 21.7% | 0.317% (active) | 20% | -83.2% (active) | 7.92% (active) | 1.35% (active) | –
6 | Cc1cc(C(O)CN(C)C)cc2c1ccc1cc(C(C)C)ccc12 (configuration not stated) | 84.5% | 62.6% | 26.4% | -62.1% (active) | -28.6% (active) | 8.02% (active) | 76.8% | 3.14% (active) | -29.5% (active) | –
7 | COc1cc2nc(Nc3cccc(Cl)c3)nc(N)c2cc1OC | 111% | 79.3% | 75.3% | 91.9% | 95.8% | 146% | 63.5% | -81.3% (active) | 53.7% | –
8 | CN1CCC(CNc2ccc3ncc(-c4cccc(OC(F)(F)F)c4)n3n2)CC1 | 4.31% (active) | -81.2% (active) | -95.1% (active) | -4.7% (active) | -54.7% (active) | -62.8% (active) | -79.8% (active) | -5.49% (active) | -5.02% (active) | –
9 | COc1cc(F)c(F)c(Nc2ccc(I)cc2F)c1NS(=O)(=O)C1(C[C@H](O)CO)CC1 | 29.2% | 51% | 16.2% | 27.7% | 37.9% | 30.5% | -48% (active) | 67% | 43.2% | –
10 | CC(C)(C)C(=O)OCOP(=O)(OCOC(=O)C(C)(C)C)C1CCCN(OC(=O)c2ccccc2)C1=O (configuration not stated) | 21.4% | – | 11.5% | 11.7% | 15.7% | – | 10.9% | – | 7.12% (active) | 51%
11 | Cc1ccc(-c2cc3c(SCC(=O)Nc4cc(C(F)(F)F)ccc4Cl)nccn3n2)cc1 | – | 73.6% | 30.4% | 91.3% | 40.4% | 30.2% | 71.3% | – | 5.39% (active) | 85.4%
12 | CN(C)CCn1c(=O)c2c3cc4c(cc3n(CCN(C)C)c2c2ccc(Cl)cc21)OCO4 | 74% | 31.7% | 57.8% | 103% | 26.3% | 42.4% | 67.1% | 14.4% | 3.05% (active) | –
13 | CN1[C@@H]2CC[C@H]1/C(=C\c1ccccc1)C1=C2[C@@H](c2ccccc2)C(C#N)=C(N)O1 | 98.4% | 75.2% | 61.7% | 89.5% | 97.4% | 87.4% | 70.3% | 70.6% | 67.4% | –
14 | Cc1ccc(-[n+]2c3cc(N)c(C)cc3nc3cc(C)c(Nc4ccccc4)cc32)cc1 | -22.6% (active) | -70.6% (active) | -86.8% (active) | -18.4% (active) | -92% (active) | -42.2% (active) | -84.5% (active) | 1.93% (active) | -2.02% (active) | –
15 | CC(C)NC[C@@H](C(=O)N1CCN(c2ncnc3c2[C@H](C)C[C@H]3O)CC1)c1ccc(Cl)cc1 | 72% | 64.4% | 53.7% | 32.2% | 68.7% | 45.1% | -21.7% (active) | 22.5% | 23.3% | –
16 | CCCS(=O)(=O)Nc1ccc(F)c(C(=O)c2c[nH]c3ncc(-c4ccc(Cl)cc4)cc23)c1F | 43.1% | 49.6% | 19.5% | 23.8% | 24.4% | 12.1% | -1.82% (active) | 26.9% | 15.6% | –
17 | Cc1nc(-c2cn3c(n2)-c2ccc(-c4cnn(C(C)(C)C(N)=O)c4)cc2OCC3)n(C(C)C)n1 | 36.1% | 25.7% | 5.32% (active) | 8.61% (active) | 15.9% | 21.1% | -31.3% (active) | 26.4% | 15.2% | –
18 | Cn1cnc2c(F)c(Nc3ccc(Br)cc3F)c(C(=O)NOCCO)cc21 | 54% | 56.2% | 48.8% | 50.5% | 57.6% | 45.9% | -28.4% (active) | 73.8% | 72.9% | –
19 | O=C(N/N=C/c1ccc(Cl)cc1)c1cc(-c2cc3ccccc3o2)nn1-c1ccccc1 | 89.6% | – | – | 94.8% | 93.5% | 100% | – | 95.6% | 78% | 91.2%
20 | C=CC(=O)Nc1cc2c(Nc3ccc(F)c(Cl)c3)ncnc2cc1C#CC(C)(C)N1CCN(C)CC1 | -93% (active) | -87.7% (active) | -99.8% (active) | -97.5% (active) | -100% (active) | -99.8% (active) | -96.3% (active) | -11.5% (active) | -23.1% (active) | –
21 | CC(=O)NCC(=O)N1[C@@H]2CC[C@H]1c1ccc(Nc3ncc(C(F)(F)F)c(NC4CCC4)n3)cc12 | 69.1% [2.5 µM] | 37.8% [2.5 µM] | 2.84% [2.5 µM] (active) | 43.7% [2.5 µM] | 38.6% [2.5 µM] | 20.5% [2.5 µM] | 14.7% [2.5 µM] | 40.2% [2.5 µM] | 20% [2.5 µM] | –
22 | COc1cc(Nc2ncc3c(n2)-c2ccc(Cl)cc2C(c2c(F)cccc2OC)=NC3)ccc1C(=O)O | 89.9% | 72.6% | 51.7% | 63.9% | 64.4% | 68.2% | 63.2% | 47.2% | 52.8% | –
23 | COc1ncc(-c2ccc3nccc(-c4ccnnc4)c3c2)cc1NS(=O)(=O)c1ccc(F)cc1F | -7.55% (active) | 16.4% | -25.7% (active) | -44.7% (active) | 15.3% | -19.8% (active) | -48.2% (active) | 1.61% (active) | -11.9% (active) | –
24 | O=C(COc1ccc(/C=C2\Cc3ccc(Cl)cc3C2=O)cc1)Nc1nccs1 | 110% | 95.7% | 28.7% | 138% | 92.7% | 90.1% | 127% | 59.5% | 51.7% | –
25 | COC(=O)[C@H](Cc1ccc(O)cc1)NC(=O)[C@@H](OC)[C@@H]1Cc2cc3cc(OC4CC(OC5CC(O)C(O)C(C)O5)C(O)C(C)O4)c(C)c(O)c3c(O)c2C(=O)[C@H]1OC1CC(OC2CC(OC3CC(C)(O)C(O)C(C)O3)C(O)C(C)O2)C(O)C(C)O1 (some centres not stated) | 21.5% | 13.3% | 18.1% | 23.5% | 4.06% (active) | 69.5% | -63.2% (active) | 11.1% | -1.8% (active) | –
26 | CC(C)(O)CC(=O)NCCn1ccc2ncnc(Nc3ccc(Oc4cccc(C(F)(F)F)c4)c(Cl)c3)c21 | 8.11% (active) | 12.4% | -6.15% (active) | -30.3% (active) | 8.71% (active) | 19.2% | -28.7% (active) | 7.97% (active) | 7.32% (active) | –
27 | Cc1cc(Nc2nc(N[C@@H](C)c3ncc(F)cn3)ncc2Cl)n[nH]1 | 99.6% | 77.6% | 51% | 82.8% | 63.4% | 70.1% | -2.39% (active) | 76.6% | 62.3% | –
28 | C=CCCCOC1[C@H](OCc2ccccc2)C(OCc2ccccc2)C(OC)O[C@@H]1CNC(=O)c1cccc(I)c1 (some centres not stated) | 36.3% | 38.7% | 35.4% | 64.5% | 32.9% | 38.3% | 71.2% | 13.8% | 20.4% | –
